Source: PubChem
TIM10 inh = growth inhibitors of TIM10 yeast strain; actives 1.4% (n = 330,000); inhibition, % at 10 µM; S. cerevisiae TIM10 strain growth, BacTiter-Glo luminescence, 24 h;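 active = inhibition of 40% or more at the single tested concentration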;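 note: wild-type TIM10 isogenic control strain grown at permissive 25 °C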
PfHsp90 set2 = reduces growth (ATP signal) of yeast expressing P. falciparum Hsp90; actives 0.32% (n = 310,000); inhibition, % at 9.4 µM; S. cerevisiae expressing PfHsp90, BacTiter-Glo ATP, 48 h; yeast lacking PDR1 and PDR3 efflux regulators;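 active = every replicate shows inhibition above about 80%, whatever the replicate mean, limit read from the data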;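 note: 0% = DMSO neutral controls and 100% = 20 µM radicicol positive controls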
tim10-1 inh = inhibits growth of tim10-1 mutant yeast; S. cerevisiae tim10-1 ts strain growth, BacTiter-Glo, 24 h; inhibition, % at 20 µM; actives 2.2% (n = 330,000);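 active = inhibition of at least 40%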;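 note: mutant grown at 25 °C; 0% = DMSO wells with yeast and 100% = wells holding no yeast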
NALP1 yeast inh = NALP1 inhibition. inhibition, % at 10 µM. actives 0.61% (n = 280,000). S. cerevisiae NALP1/ASC/caspase-1 growth, X-gal OD620, 72 h; in the data active = inhibition mostly above about 24%, no sharp cut-off; inactive = mostly below about 32%
tim23-1 inh = growth inhibitors of tim23-1 mutant yeast | S. cerevisiae tim23-1 growth, BacTiter-Glo luminescence, 24 h | inhibition, % at 20 µM | actives 1.3% (n = 330,000);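 active = growth inhibition of the mutant yeast at or above 50%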;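 note: temperature-sensitive mutant grown at 25 °C; plate controls were DMSO-treated mutant yeast for no effect and medium wells lacking yeast for full effect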
NLRP3 yeast inh = NALP3 inhibition in yeast; actives 0.39% (n = 330,000); Yeast reconstituted NLRP3/ASC/caspase-1, beta-gal luminescence, 24 h; inhibition, % at 10 µM;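 active = inhibition of 50% or more; inactive = inhibition below 50%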;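 note: plate controls were induced DMSO wells for no effect and uninduced yeast grown without galactose for full effect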
tim10-1 conf = confirmation of tim10-1 mutant yeast growth inhibitors; shares compounds with tim10-1 inh; inhibition, % at 20 µM; S. cerevisiae tim10-1 ts strain growth, BacTiter-Glo, 24 h; actives 56% (n = 7,400);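 active = inhibition of yeast growth at or above a set limit in either of two repeat tests at 20 µM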;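 note: tim10-1 mutant grown at permissive 25 °C to find synthetic lethal compounds; 0% = DMSO yeast wells and 100% = medium wells without yeast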
tim10 confirm = TIM10 yeast growth inhibition, confirmed. shares compounds with TIM10 inh. S. cerevisiae tim10 strain growth, BacTiter-Glo luminescence, 24 h. inhibition, % at 10 µM. actives 63% (n = 4,600). AID 463215;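 active = inhibition of yeast growth at or above a set limit in either of two replicates at 10 µM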;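 note: this counterscreen used the strain with wild-type TIM10; 0% = yeast with DMSO and 100% = medium wells lacking yeast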
tim23-1 conf = confirmation of tim23-1 mutant yeast growth inhibitors; shares compounds with tim23-1 inh; S. cerevisiae tim23-1 growth, BacTiter-Glo luminescence, 24 h; inhibition, % at 20 µM; actives 83% (n = 4,400);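 active = inhibition above about 39% in either of two replicate wells at 20 µM, limit read from the data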;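 note: temperature-sensitive tim23-1 mutant grown at 25 °C; 0% = DMSO wells with yeast and 100% = medium wells without yeast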
Starred values were filed as active, the others as inactive. Hits are enriched below; roughly 4.2% of the tested compounds scored in any of these assays.

Results for Cc1ccccc1S(=O)(=O)N1CCN(C)CC1 ?
TIM10 inh: -6; PfHsp90 set2: -5; tim10-1 inh: -5; NALP1 yeast inh: -2; tim23-1 inh: -19; NLRP3 yeast inh: 19

How did COc1cccc(C(=O)Oc2ccccc2/C=C\C(=O)c2cc3ccccc3o2)c1 do in these assays?
PfHsp90 set2: -1; NALP1 yeast inh: 10

Results for COC(=O)c1ccc2c(c1)C(C)(C)C(/C=C/c1ccccc1O)=[N+]2C ?
TIM10 inh: 56*; PfHsp90 set2: 17; tim10-1 inh: 65*; NALP1 yeast inh: 1; tim23-1 inh: 66*; NLRP3 yeast inh: 45; tim10-1 conf: 57*; tim10 confirm: 53*; tim23-1 conf: 71*

How did CC1CCCC(NS(=O)(=O)c2ccc3c(c2)OCCO3)C1C (stereo not given) do in these assays?
TIM10 inh: 34; PfHsp90 set2: 0; tim10-1 inh: 57*; NALP1 yeast inh: 27*; tim23-1 inh: 52*; NLRP3 yeast inh: 36; tim10-1 conf: 48*; tim23-1 conf: 59*

How did O=C(C1CCCN(S(=O)(=O)c2ccc(F)cc2)C1)N1CCCCC1 (stereo not given) do in these assays?
TIM10 inh: -2; PfHsp90 set2: -10; tim10-1 inh: 2; NALP1 yeast inh: -10; tim23-1 inh: 26; NLRP3 yeast inh: 6

How did N#C/C(=C\c1cccnc1)C(=O)NC1CCCCC1 do in these assays?
TIM10 inh: 65*; PfHsp90 set2: 13; tim10-1 inh: 58*; tim23-1 inh: 70*; NLRP3 yeast inh: 4; tim10-1 conf: 41*; tim10 confirm: -18; tim23-1 conf: 70*

How did O=C(Nc1cccc(-c2nnc(-c3ccccc3)o2)c1)C1CC1 do in these assays?
TIM10 inh: 27; PfHsp90 set2: 5; tim10-1 inh: 41*; NALP1 yeast inh: 12; tim23-1 inh: 60*; NLRP3 yeast inh: 24; tim10-1 conf: 20; tim23-1 conf: 76*

What do the screens show for `CC(=O)/C(=C/c1ccccc1)C(=O)Nc1ccccc1C`?
TIM10 inh: 72*; PfHsp90 set2: -83; tim10-1 inh: 61*; NALP1 yeast inh: -1; tim23-1 inh: 68*; NLRP3 yeast inh: 36; tim10-1 conf: 52*; tim10 confirm: 63*; tim23-1 conf: 54*

Results for O=C(Nc1ccccc1C(=O)N/N=C/c1ccco1)c1ccc(F)cc1 ?
TIM10 inh: 31; PfHsp90 set2: 57; tim10-1 inh: 42*; NALP1 yeast inh: 3; tim23-1 inh: 60*; NLRP3 yeast inh: 14; tim10-1 conf: 52*; tim23-1 conf: 59*

How did Cc1cc(C)n(-c2cc(C(C)(C)C)nc3c(-c4ccc(Cl)cc4)cnn23)n1 do in these assays?
TIM10 inh: 34; PfHsp90 set2: 2; tim10-1 inh: 40; NALP1 yeast inh: 0; tim23-1 inh: 41; NLRP3 yeast inh: 10; tim10-1 conf: 30

What do the screens show for `CCN(CC)CCNc1c2c(c(C#N)c3nc4ccccc4n13)CCCC2`?
TIM10 inh: 60*; PfHsp90 set2: -36; tim10-1 inh: 68*; NALP1 yeast inh: 28; tim23-1 inh: 57*; NLRP3 yeast inh: 28; tim10-1 conf: 56*; tim10 confirm: 53*; tim23-1 conf: 67*

What do the screens show for `Cc1ccc(S(=O)(=O)CC(=O)Nc2nc(-c3ccccc3)cs2)cc1`?
TIM10 inh: 29; tim10-1 inh: 44*; NALP1 yeast inh: 28; tim23-1 inh: 52*; NLRP3 yeast inh: 26; tim10-1 conf: 45*; tim23-1 conf: 47*

How did Cc1nc(NCCc2ccccc2)sc1C(=O)N(C)C do in these assays?
TIM10 inh: -9; PfHsp90 set2: 14; tim10-1 inh: 5; NALP1 yeast inh: 18; tim23-1 inh: 2; NLRP3 yeast inh: 7

Results for CC(C)Cn1nc(C(=O)Nc2nnc(C3CC3)s2)c2ccccc2c1=O ?
TIM10 inh: 20; PfHsp90 set2: -17; tim10-1 inh: 47*; tim23-1 inh: 52*; NLRP3 yeast inh: 26; tim10-1 conf: 29*; tim23-1 conf: 41*

Results for O=C1CC(N2CCN(c3ccc(Cl)cc3)CC2)C(=O)N1c1ccccc1 (stereo not given) ?
TIM10 inh: -9; PfHsp90 set2: 8; tim10-1 inh: -12; NALP1 yeast inh: 8; tim23-1 inh: 11; NLRP3 yeast inh: 20

Results for Brc1ccccc1/C=N/Nc1ccc2ccccc2n1 ?
TIM10 inh: 29; PfHsp90 set2: 6; tim10-1 inh: 33; NALP1 yeast inh: -1; tim23-1 inh: 26; NLRP3 yeast inh: 15

How did Cc1ccc(/C(N)=N/OC(=O)C23CC4CC(CC(C4)C2)C3)cc1 do in these assays?
TIM10 inh: 85*; tim10-1 inh: 58*; NALP1 yeast inh: 40; tim23-1 inh: 80*; NLRP3 yeast inh: 4; tim10-1 conf: 42*; tim10 confirm: 86*; tim23-1 conf: 67*

How did O=C(/C=C/c1ccco1)NC(=S)Nc1ccccc1N1CCOCC1 do in these assays?
TIM10 inh: 43*; tim10-1 inh: 50*; NALP1 yeast inh: 20; tim23-1 inh: 55*; NLRP3 yeast inh: 16; tim10-1 conf: 27; tim10 confirm: 51*; tim23-1 conf: 48*

How did O=c1oc2c(-c3cccc(F)c3)cc(O)cc2s1 do in these assays?
TIM10 inh: -15; PfHsp90 set2: -46; tim10-1 inh: 52*; NALP1 yeast inh: 16; tim23-1 inh: 57*; NLRP3 yeast inh: 20; tim10-1 conf: 48*; tim23-1 conf: 56*

Results for CCOc1ccc(Br)cc1S(=O)(=O)N1CCCC1 ?
TIM10 inh: 17; PfHsp90 set2: 26; tim10-1 inh: 8; NALP1 yeast inh: 10; tim23-1 inh: 13; NLRP3 yeast inh: 17

How did COc1ccccc1NS(=O)(=O)c1cccc(NS(=O)(=O)c2cc(C(=O)O)ccc2OC)c1 do in these assays?
TIM10 inh: 2; PfHsp90 set2: 11; tim10-1 inh: 15; tim23-1 inh: 10; NLRP3 yeast inh: 9

Results for CN(C(=O)c1cccc(NC(=O)Cc2ccc(NC(=O)C3CCCN(C(=O)C4CCC4)C3)cc2)c1)C1CCC1 (stereo not given) ?
PfHsp90 set2: 7
